Laboratory results as given in PubChem BioAssay (EPA / NIEHS).
Results filed as inconclusive are left out. Activity calls are given as the source filed them. The calls were made as follows, unless noted: active = hit-call score of the fitted dose curve at least 0.9, where 1 is the maximum; inactive = score below 0.9.

Experiments:
[1] = molecular target: Retinoic acid receptor alpha (Homo sapiens) (UniProt P10276); assay: ATG_DR5_RAR_CIS: Attagene CIS-FACTORIAL HepG2 Assay for human Retinoic Acid Receptor Alpha (RARE), DR5 submotif (AID 2282934); conditions: HepG2 Attagene cis-factorial RARE DR5 reporter, mRNA; actives raise or lower the signal
Summary of the method: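 HepG2 cells transiently transfected with multiplexed reporter units; DR5 cis-element drives reporter through endogenous transcription factors. After 24 h dosing, reporter mRNA quantified by RT-PCR, fluorescent labeling, HpaI digestion and capillary electrophoresis; bidirectional fitting versus DMSO.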

[2] = molecular target: Hepatocyte nuclear factor 3-beta (Homo sapiens) (UniProt Q9Y261); assay: ATG_FoxA2_CIS: Attagene CIS-FACTORIAL HepG2 Assay for human Forkhead box A2 (FOXA2) (AID 2282942); conditions: HepG2 cis-reporter transcription factor activity, 24 h; actives raise or lower the signal
Summary of the method: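 HepG2 cells transiently transfected with multiple cis-regulated reporter transcription units, dosed for 24 h. Reporter mRNA measured by RT-PCR, 6-FAM labelling, HpaI digestion and capillary electrophoresis; bidirectional fitting against DMSO baseline.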

[3] = ATG_GLI_CIS: Attagene CIS-FACTORIAL HepG2 Assay for human Zinc Finger Protein GLI1 (AID 2282945); conditions: HepG2, Attagene cis-factorial reporter mRNA, GLI element; actives raise or lower the signal
Summary of the method: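 Transiently transfected HepG2 cells report endogenous transcription factor activity via cis-element-driven reporter units. After 24 h compound exposure, reporter mRNA was measured by RT-PCR with capillary electrophoresis; bidirectional fitting against DMSO baseline.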

[4] = ATG_GRE_CIS: Attagene CIS-FACTORIAL HepG2 Assay for human Glucocorticoid Response Elements (GRE) (AID 2282947); conditions: HepG2 GRE cis-reporter, Attagene multiplex mRNA; actives raise or lower the signal
Summary of the method: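 Read-out: fluorescent reporter-transcript fragments separated by capillary electrophoresis after RT-PCR. Transiently transfected HepG2 cells carrying cis-element-driven reporter units were dosed for 24 h; gain or loss of signal fitted against DMSO control.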

[5] = ATG_MRE_CIS: Attagene CIS-FACTORIAL HepG2 Assay for human Metal Responsive Element (MRE) (AID 2282954); conditions: HepG2 MRE cis-reporter transcription, Attagene multiplex; actives raise or lower the signal
Summary of the method: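 RT-PCR/capillary electrophoresis readout of reporter mRNA, 24 h post-dosing, in HepG2 cells transfected with multiplexed cis-regulated reporter constructs. Gain or loss of signal fitted bidirectionally against DMSO baseline.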

[6] = ATG_RORE_CIS: Attagene CIS-FACTORIAL HepG2 Assay for human RAR-related Orphan Receptor Element (RORE) (AID 2282959); conditions: HepG2 Attagene cis-factorial RORE reporter, mRNA; actives raise or lower the signal
Summary of the method: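 HepG2 cells transiently transfected with multiple cis-element reporter transcription units, exposed to chemical for 24 h. Reporter mRNA quantified by RT-PCR, 6-FAM primer-extension labeling, HpaI digestion and capillary electrophoresis; bidirectional fit versus DMSO baseline.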

[7] = ATG_M_32_TRANS: Attagene TRANS-FACTORIAL HepG2 Assay for M32 Transcription Factor (Internal Marker) (AID 2282984; active = hit-call score of the fitted dose curve at least 0.9, where 1 is the maximum;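 also: transcript level of a background control reporter unit measured by RT-PCR and capillary electrophoresis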); conditions: HepG2 Attagene TRANS M32 internal marker reporter
Summary of the method: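 Read-out: fluorescent reporter cDNA fragments resolved by capillary electrophoresis after RT-PCR of total RNA. Transfected HepG2 cells were exposed to chemical for 24 h. Activity scored in the positive direction relative to DMSO.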

[8] = molecular target: Nuclear respiratory factor 1 (Homo sapiens) (UniProt Q16656); assay: ATG_NRF1_CIS: Attagene CIS-FACTORIAL HepG2 Assay for human Nuclear Respiratory Factor 1 (NRF1) Orphan Gene (AID 2282987); conditions: HepG2 NRF1 cis-element reporter, Attagene multiplex; actives raise or lower the signal
Summary of the method: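 HepG2 cells transiently transfected with multiple reporter transcription units under cis-regulatory promoter control, so endogenous transcription-factor activity is read. After 24 h compound exposure, reporter mRNA quantified by RT-PCR, fluorescent labelling, HpaI digestion and capillary electrophoresis; bidirectional fitting versus DMSO.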

[9] = molecular target: Retinoic acid receptor RXR-alpha (Homo sapiens) (UniProt P19793); assay: ATG_RXRa_TRANS: Attagene TRANS-FACTORIAL HepG2 Assay for human Retinoid X Receptor alpha (RXRa) (AID 2283012; active = hit-call score of the fitted dose curve at least 0.9, where 1 is the maximum)
Summary of the method: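 Read-out: fluorescent reporter-transcript fragments quantified by capillary electrophoresis after RT-PCR. Transiently transfected HepG2 cells carrying GAL4-UAS reporters and NR-GAL4 chimeras were exposed to chemical for 24 h; activity scored as increase over DMSO.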

[10] = molecular target: human Retinoid X Receptor beta (RXRb), RXRB (gene 6257) (UniProt P28702); assay: ATG_RXRb_TRANS: Attagene TRANS-FACTORIAL HepG2 Assay for human Retinoid X Receptor beta (RXRb) (AID 2283013; active = hit-call score of the fitted dose curve at least 0.9, where 1 is the maximum)
Summary of the method: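 Read-out: reporter mRNA induction via RT-PCR plus capillary electrophoresis fluorescence, analysed as signal increase relative to DMSO. Cells were human HepG2, transiently transfected with GAL4-UAS reporter constructs and chimeric receptor-Gal4 fusions, dosed for 24 h.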

[11] = TOX21_p53_BLA_p2_viability: Viability Assessment in the Tox21 HCT-116 p53 Agonism Beta-lactamase Assay, Phase 2 (AID 2283591; active = hit-call score of the fitted dose curve at least 0.9, where 1 is the maximum;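 also: compound exposure lasted 16 h at 37 °C; actives lower the ATP signal meaning cytotoxicity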)
Summary of the method: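 HCT116 p53-bla cells, 4000/well, dosed after 5 h plating (217-fold dilution of DMSO stocks) and incubated 16 h at 37C. Viability taken as cellular ATP by CellTiter-Glo luminescence after 30 min RT; signal loss marks cytotoxicity.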

[12] = molecular target: Cellular tumor antigen p53 (Homo sapiens) (UniProt P04637); assay: TOX21_p53_BLA_p3_ratio: Tox21 HCT-116 p53 Agonism Beta-lactamase Assay, Ratio, Phase 3 (AID 2283596; active = hit-call score of the fitted dose curve at least 0.9, where 1 is the maximum)
Summary of the method: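 Cells were seeded at 4000/well, rested 5 h at 37C, then dosed with DMSO compound solutions (217-fold dilution) for 16 h. CCF4-AM substrate was loaded for 2 h at room temperature, and the 460/530 nm emission ratio was fitted for gain of signal versus DMSO.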

[13] = TOX21_p53_BLA_p5_viability: Viability Assessment in the Tox21 HCT-116 p53 Agonism Beta-lactamase Assay, Phase 5 (AID 2283600; active = hit-call score of the fitted dose curve at least 0.9, where 1 is the maximum)
Summary of the method: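 Viability is taken from cellular ATP content, measured by luciferase luminescence in the same wells after the beta-lactamase ratio read. Cells are seeded at 4000 per well and exposed to DMSO-dissolved compounds, diluted 217-fold, for 16 h.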

[14] = ATG_M_32_CIS: Attagene CIS-FACTORIAL HepG2 Assay for M32 Transcription Factor (Internal Marker) (AID 2282949); conditions: HepG2 Attagene cis-factorial M32 reporter, mRNA; actives raise or lower the signal;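 also: background control marker of the multiplexed CIS panel rather than a real target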
Summary of the method: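 Transient MRTU transfection of HepG2; 24 h compound treatment; TriZol RNA, oligo(dT) RT, reporter PCR, 6-FAM primer extension, HpaI cut, CE. Gain/loss of signal vs DMSO.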

[15] = ATG_PBREM_CIS: Attagene CIS-FACTORIAL HepG2 Assay for human Phenobarbital-responsive Enhancer Module (PBREM) (AID 2282955); conditions: HepG2 PBREM cis-reporter, Attagene multiplexed transcription; actives raise or lower the signal
Summary of the method: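 HepG2 cells transiently transfected with multiple cis-regulated reporter transcription units; endogenous factor activity at the PBREM element measured as reporter mRNA 24 h after dosing, via RT-PCR and capillary electrophoresis of fluorescent fragments; bidirectional fitting versus DMSO.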

[16] = ATG_NF_kB_CIS: Attagene CIS-FACTORIAL HepG2 Assay for human Nuclear Factor Kappa B (NF-kB) (AID 2282991); conditions: HepG2 Attagene cis-factorial NF-kB reporter mRNA; actives raise or lower the signal
Summary of the method: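 HepG2 cells transiently transfected with multiplexed cis-element reporter units measuring endogenous transcription factor activity; reporter mRNA read 24 h after dosing by RT-PCR, fluorescent labelling, HpaI digestion and capillary electrophoresis. Bidirectional fit against DMSO baseline.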

[17] = molecular target: human Peroxisome Proliferator-activated Receptor alpha (PPARa), PPARA (gene 5465) (UniProt Q07869); assay: ATG_PPARa_TRANS: Attagene TRANS-FACTORIAL HepG2 Assay for human Peroxisome Proliferator-activated Receptor alpha (PPARa) (AID 2283001; active = hit-call score of the fitted dose curve at least 0.9, where 1 is the maximum)
Summary of the method: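 Transient HepG2 transfection, GAL4-UAS reporters, NR-Gal4 chimeras; 24 h compound exposure. Readout: reporter transcripts by RT-PCR, 6-FAM primer extension, HpaI digest, capillary electrophoresis. Positive direction vs DMSO baseline.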

[18] = molecular target: Cellular tumor antigen p53 (Homo sapiens) (UniProt P04637); assay: TOX21_p53_BLA_p5_ratio: Tox21 HCT-116 p53 Agonism Beta-lactamase Assay, Ratio, Phase 5 (AID 2283599; active = hit-call score of the fitted dose curve at least 0.9, where 1 is the maximum)
Summary of the method: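 HCT-116 p53-bla cells (4000/well) plated 5 h, dosed with compound (217-fold DMSO dilution) for 16 h at 37 C; CCF4-AM substrate 2 h at room temperature. Activity is the 460/530 nm emission ratio (405 nm excitation), fitted in gain-of-signal direction versus DMSO.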

[19] = molecular target: Cellular tumor antigen p53 (Homo sapiens) (UniProt P04637); assay: TOX21_p53_BLA_p4_ratio: Tox21 HCT-116 p53 Agonism Beta-lactamase Assay, Ratio, Phase 4 (AID 2283601; active = hit-call score of the fitted dose curve at least 0.9, where 1 is the maximum)
Summary of the method: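 HCT-116 p53 beta-lactamase reporter cells (4000/well) preincubated 5 h, then compound (217-fold dilution of DMSO stock) for 16 h at 37C. CCF4-AM substrate added 2 h at room temperature; 460/530 nm emission ratio fitted upward versus DMSO.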

[20] = molecular target: Hepatocyte nuclear factor 4-alpha (Homo sapiens) (UniProt P41235); assay: ATG_HNF4a_TRANS: Attagene TRANS-FACTORIAL HepG2 Assay for human Hepatocyte Nuclear Factor 4 alpha (HNF4a) (AID 2282982; active = hit-call score of the fitted dose curve at least 0.9, where 1 is the maximum); conditions: HepG2 HNF4a transactivation reporter, mRNA readout
Summary of the method: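 Transient MRTU transfection of HepG2, 24 h dosing. Readout: reporter mRNA via RT-PCR + capillary electrophoresis, fluorescence; activity fit upward relative to DMSO control.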

Measured: AC50

Chain of Retinoic acid receptor alpha (Homo sapiens) (P10276 whole entry, looked up): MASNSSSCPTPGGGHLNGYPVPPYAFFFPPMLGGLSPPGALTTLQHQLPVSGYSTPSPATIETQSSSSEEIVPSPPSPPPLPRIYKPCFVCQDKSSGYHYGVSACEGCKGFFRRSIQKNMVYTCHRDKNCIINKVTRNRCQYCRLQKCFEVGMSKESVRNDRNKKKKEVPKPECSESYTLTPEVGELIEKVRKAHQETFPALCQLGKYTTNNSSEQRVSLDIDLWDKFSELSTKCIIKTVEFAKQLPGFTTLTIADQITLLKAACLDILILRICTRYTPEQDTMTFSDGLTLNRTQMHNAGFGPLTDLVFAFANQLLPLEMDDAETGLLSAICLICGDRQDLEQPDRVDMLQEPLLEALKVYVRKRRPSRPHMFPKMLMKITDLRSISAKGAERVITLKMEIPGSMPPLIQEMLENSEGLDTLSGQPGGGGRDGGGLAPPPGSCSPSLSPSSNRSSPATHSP
Chain of human Peroxisome Proliferator-activated Receptor alpha (PPARa), PPARA (gene 5465) (Q07869 whole entry, looked up, the tested form may be a part): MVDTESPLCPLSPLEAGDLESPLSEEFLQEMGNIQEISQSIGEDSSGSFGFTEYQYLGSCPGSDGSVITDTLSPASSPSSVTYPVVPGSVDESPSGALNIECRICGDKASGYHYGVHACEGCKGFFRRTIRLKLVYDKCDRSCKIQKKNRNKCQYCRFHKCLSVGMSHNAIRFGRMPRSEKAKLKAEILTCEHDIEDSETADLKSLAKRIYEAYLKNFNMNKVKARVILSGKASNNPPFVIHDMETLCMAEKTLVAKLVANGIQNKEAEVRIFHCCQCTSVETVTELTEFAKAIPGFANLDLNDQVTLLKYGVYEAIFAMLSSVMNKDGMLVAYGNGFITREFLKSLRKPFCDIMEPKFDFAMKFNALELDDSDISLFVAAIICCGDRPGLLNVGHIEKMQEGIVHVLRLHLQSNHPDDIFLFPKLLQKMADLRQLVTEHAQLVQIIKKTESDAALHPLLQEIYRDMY
Chain of Cellular tumor antigen p53 (Homo sapiens) (P04637 whole entry, looked up): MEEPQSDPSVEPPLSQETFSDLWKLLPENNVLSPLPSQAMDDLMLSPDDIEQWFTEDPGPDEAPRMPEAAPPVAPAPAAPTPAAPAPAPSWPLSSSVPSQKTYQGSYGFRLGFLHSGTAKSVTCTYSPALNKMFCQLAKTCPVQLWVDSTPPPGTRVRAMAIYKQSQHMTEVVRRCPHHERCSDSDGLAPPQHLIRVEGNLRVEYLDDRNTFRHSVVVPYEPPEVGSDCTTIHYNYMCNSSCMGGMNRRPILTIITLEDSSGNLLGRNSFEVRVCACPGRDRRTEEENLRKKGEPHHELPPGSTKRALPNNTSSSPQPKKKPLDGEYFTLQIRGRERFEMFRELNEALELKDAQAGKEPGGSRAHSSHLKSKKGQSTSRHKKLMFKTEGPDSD
Chain of Hepatocyte nuclear factor 3-beta (Homo sapiens) (Q9Y261 whole entry, looked up): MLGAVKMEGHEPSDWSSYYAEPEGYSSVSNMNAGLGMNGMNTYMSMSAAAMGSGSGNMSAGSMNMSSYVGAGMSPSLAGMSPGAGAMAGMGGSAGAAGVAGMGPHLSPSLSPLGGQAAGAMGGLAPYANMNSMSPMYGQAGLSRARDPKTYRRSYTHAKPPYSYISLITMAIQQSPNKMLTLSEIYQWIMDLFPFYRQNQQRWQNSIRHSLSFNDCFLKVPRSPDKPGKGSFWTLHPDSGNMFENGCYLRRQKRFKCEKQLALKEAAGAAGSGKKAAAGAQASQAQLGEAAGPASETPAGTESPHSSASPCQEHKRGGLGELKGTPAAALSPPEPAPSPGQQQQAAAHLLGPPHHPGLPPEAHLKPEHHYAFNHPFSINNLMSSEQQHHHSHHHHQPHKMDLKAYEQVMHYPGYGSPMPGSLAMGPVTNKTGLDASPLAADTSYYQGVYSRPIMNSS
Chain of Retinoic acid receptor RXR-alpha (Homo sapiens) (P19793 whole entry, looked up, the tested form may be a part): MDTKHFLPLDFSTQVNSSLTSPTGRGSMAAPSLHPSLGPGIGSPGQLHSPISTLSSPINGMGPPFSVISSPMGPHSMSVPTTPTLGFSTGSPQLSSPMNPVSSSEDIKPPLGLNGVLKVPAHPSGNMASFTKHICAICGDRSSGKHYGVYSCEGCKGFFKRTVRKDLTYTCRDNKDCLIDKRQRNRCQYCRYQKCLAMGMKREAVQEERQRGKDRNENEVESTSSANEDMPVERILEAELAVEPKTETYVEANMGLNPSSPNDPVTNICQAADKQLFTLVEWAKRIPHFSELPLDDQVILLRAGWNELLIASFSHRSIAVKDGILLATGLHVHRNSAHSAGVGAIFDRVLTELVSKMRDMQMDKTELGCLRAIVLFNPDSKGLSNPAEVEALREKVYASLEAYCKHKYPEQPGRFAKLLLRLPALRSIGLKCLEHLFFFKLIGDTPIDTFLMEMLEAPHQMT
Chain of human Retinoid X Receptor beta (RXRb), RXRB (gene 6257) (P28702 whole entry, looked up, the tested form may be a part): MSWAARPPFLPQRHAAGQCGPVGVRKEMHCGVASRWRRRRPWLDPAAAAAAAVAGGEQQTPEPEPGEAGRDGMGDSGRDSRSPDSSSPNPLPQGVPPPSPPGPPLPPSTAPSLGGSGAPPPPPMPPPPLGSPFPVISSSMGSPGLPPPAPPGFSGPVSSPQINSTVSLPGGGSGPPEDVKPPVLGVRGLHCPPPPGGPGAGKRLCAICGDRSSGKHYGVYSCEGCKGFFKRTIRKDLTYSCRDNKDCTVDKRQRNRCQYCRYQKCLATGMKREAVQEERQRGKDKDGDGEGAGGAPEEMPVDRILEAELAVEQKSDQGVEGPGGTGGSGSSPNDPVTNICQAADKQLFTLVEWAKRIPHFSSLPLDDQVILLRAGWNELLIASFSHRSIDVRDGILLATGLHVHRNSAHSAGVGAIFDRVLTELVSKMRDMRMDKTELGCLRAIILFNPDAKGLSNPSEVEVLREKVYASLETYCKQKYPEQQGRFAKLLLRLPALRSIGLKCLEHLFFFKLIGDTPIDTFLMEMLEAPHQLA
Chain of Hepatocyte nuclear factor 4-alpha (Homo sapiens) (P41235 whole entry, looked up): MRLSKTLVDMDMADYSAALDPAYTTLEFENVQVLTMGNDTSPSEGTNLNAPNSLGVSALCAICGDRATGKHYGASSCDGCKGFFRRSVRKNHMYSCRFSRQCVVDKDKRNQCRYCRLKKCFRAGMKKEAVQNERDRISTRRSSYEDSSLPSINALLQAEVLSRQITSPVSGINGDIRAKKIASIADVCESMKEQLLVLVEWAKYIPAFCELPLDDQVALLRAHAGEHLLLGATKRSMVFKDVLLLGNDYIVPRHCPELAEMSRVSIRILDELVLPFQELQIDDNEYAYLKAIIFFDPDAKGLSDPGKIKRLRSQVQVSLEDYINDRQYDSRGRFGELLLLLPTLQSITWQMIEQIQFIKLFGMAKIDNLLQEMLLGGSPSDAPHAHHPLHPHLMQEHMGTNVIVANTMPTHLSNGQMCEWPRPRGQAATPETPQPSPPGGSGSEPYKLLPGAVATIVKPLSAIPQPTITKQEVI
Chain of Nuclear respiratory factor 1 (Homo sapiens) (Q16656 whole entry, looked up): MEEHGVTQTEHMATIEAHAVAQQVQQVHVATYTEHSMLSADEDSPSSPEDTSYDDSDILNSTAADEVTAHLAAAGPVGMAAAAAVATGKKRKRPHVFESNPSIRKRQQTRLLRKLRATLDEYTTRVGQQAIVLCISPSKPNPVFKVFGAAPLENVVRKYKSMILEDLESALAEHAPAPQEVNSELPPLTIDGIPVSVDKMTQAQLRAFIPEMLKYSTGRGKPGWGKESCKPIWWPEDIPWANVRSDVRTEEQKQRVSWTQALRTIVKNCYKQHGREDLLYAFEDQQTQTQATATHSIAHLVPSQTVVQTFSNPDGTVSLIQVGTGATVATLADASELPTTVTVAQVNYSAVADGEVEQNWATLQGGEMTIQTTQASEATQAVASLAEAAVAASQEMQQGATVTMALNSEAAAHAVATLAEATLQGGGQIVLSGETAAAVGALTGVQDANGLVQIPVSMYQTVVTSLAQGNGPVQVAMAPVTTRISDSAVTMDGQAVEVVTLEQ

CN(C)Cc1cc(C(C)(C)C)c(O)c(C(C)(C)C)c1
active: [9] 22.9 µM | [10] 1.67 µM
not listed: [14] | [15] | [16] | [17] | [18] | [19] | [20]
inactive: all other assays above

c1ccc2c(c1)Oc1ccccc1S2
active: [3] 173 µM
not listed: [1] | [5] | [8] | [12] | [13] | [20]
inactive: all other assays above

CC(C)CC(=O)O
not listed: [6] | [7] | [9] | [10] | [13] | [17]
inactive: all other assays above

C[C@H]1C[C@H]2[C@@H]3CCC4=CC(=O)C=C[C@]4(C)[C@@]3(F)[C@@H](O)C[C@]2(C)[C@@]1(O)C(=O)CO
active: [5] 80.1 µM
not listed: [1] | [2] | [4] | [6] | [7] | [14] | [18] | [20]
inactive: all other assays above

Cc1ccccc1S(N)(=O)=O
not listed: [5] | [6] | [8] | [17] | [19] | [20]
inactive: all other assays above

CCCCCC1CCCC(=O)O1 (centres undefined)
not listed: [3] | [12] | [13] | [14]
inactive: all other assays above

CCCCCCCCCCC1CO1 (centres undefined)
active: [3] 159 µM | [5] 152 µM
not listed: [1] | [4] | [11] | [13] | [14] | [18] | [20]
inactive: all other assays above

CC(=O)c1nccs1
not listed: [2] | [9] | [11] | [13] | [14] | [16] | [17]
inactive: all other assays above
